HCV inh – qHTS Assay for Inhibitors of Hepatitis C Virus (HCV). Huh7.5.1 HCVcc-Cre infection, luciferase reporter, 44 h. hit rate 3.4% among 340,000. Potency, µM (top dose mostly 41.8 µM), actives largely listed as inhibitors; active = well fitted inhibition curve with a large enough effect; inconclusive = small, poorly fitted or top-dose-only effect, or another doubt; inactive = no such curve, though single readings can be large or run the other way
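After 44 h co-culture of compound, cells and HCVcc-Cre (~0.5 moi), substrate is added for 15 min at room temperature and luciferase measured over 15 sec. Cells were seeded at 1,000/well and pre-cultured 4 h.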
FMDV inh – High Throughput Screening for Foot and Mouth Disease Virus Antivirals; FMDV antiviral cell-based qHTS; Potency, µM (series often up to 57.9 µM), actives largely listed as inhibitors; hit rate 1.2% among 410,000; AID 1159524, 2015; calls by dose curve; tested in HEK293T cells; note: read-out not given here; nearly all actives have a fitted effect of over 45% in size
Shiga toxin inh – A qHTS for Small Molecule Inhibitors of Shiga Toxin | Vero cells, Shiga toxin protein synthesis inhibition reporter | inhibition, % at 38.7 µM | hit rate 9.2% among 290,000; in the data active = inhibition mostly above about 28%, no sharp cut-off; inactive = mostly below about 43%
CHX counter – Cycloheximide Counterscreen for Small Molecule Inhibitors of Shiga Toxin | max response, % | cell reporter, cycloheximide protein synthesis inhibition counterscreen | hit rate 12% among 300,000 | AID 2314, 2010; in the data active = max response mostly above about 13%, no sharp cut-off; inactive = mostly below about 14%; note: read at 38.3 µM for the half of the compounds with a filed dose
MARV entry inh – qHTS for inhibitors of binding or entry into cells for Marburg Virus. Potency, µM (titrated, usually from 37.8 µM), hits mostly inhibitors. Marburg virus pseudotyped entry inhibition, cell reporter. hit rate 1.8% among 300,000; calls by dose curve; tested in HEK293 cells
Lassa entry inh – qHTS for Inhibitors of binding or entry into cells for Lassa Virus; Lassa virus pseudotype entry inhibition, cell reporter; Potency, µM (top dose mostly 37.9 µM), most hits filed as inhibitors; hit rate 1.2% among 300,000; AID 540256, 2011; calls by dose curve; tested in HEK293 cells; note: nearly all actives have a fitted effect of over 50% in size
Numbers stand for hits; – = inactive; ? = inconclusive; · = no result given; [ ] = remark or other dose. This is a sample that favours compounds with a hit; in the whole collection about 13% have one here.

SMILES	HCV inh	FMDV inh	Shiga toxin inh	CHX counter	MARV entry inh	Lassa entry inh
COc1ccc(CC(=O)OCC(=O)N2c3ccccc3CC2C)cc1OC (stereo unspecified)	·	–	·	·	·	·
CSc1ccc(CN(C)C(=O)COc2ccc(C(=O)c3ccccc3)cc2)cc1	–	–	–	–	–	?
CSc1ccccc1C(=O)C1CCCN(C(=O)c2csnn2)C1 (stereo unspecified)	–	–	90	31	?	–
Cc1ccc(CN2C(=O)c3ccccc3NC23CCN(Cc2ccccc2)CC3)cc1	?	–	–	–	?	?
O=C(Nc1ccc2nsnc2c1)N1CCCCC1	–	–	–	30	–	–
COc1c(C(=O)Nc2nnc(C3CC3)s2)csc1Cl	–	–	54.4	36.4	·	·
O=C(Nc1ccc2oc(-c3ccccc3F)nc2c1)c1ccccc1F	?	–	48	30	?	–
N#Cc1c(N)nc(SCC(=O)C23CC4CC(CC(C4)C2)C3)c(C#N)c1-c1ccc(Cl)cc1	–	–	–	–	–	–
CCOC(=O)c1sc(=NC(=O)CCSc2ccccc2)n(C)c1C	–	–	–	17	–	–
Cc1nnc(SCC(=O)Nc2ccc3c(c2)OCCO3)n1CC1CCCO1 (stereo unspecified)	–	–	30	7.4	–	?
CC(C)(C)c1ccc(O[C@@H]2[C@H](O)CO[C@H]2/C=C/C#Cc2ccccc2)cc1	·	·	·	·	–	·
Cn1c(COc2ccc(C(=O)O)cc2)nc2ccccc21	–	–	–	–	·	·
Nc1nnc(/C=C/c2cccc([N+](=O)[O-])c2)s1	–	–	–	41.6	·	·
CSc1nc(-c2ccccc2)nn1C(=O)c1ccc(C)cc1	–	–	–	15	–	?
CCc1cccc(NC(=S)Nc2cccc3ccccc23)c1	?	–	–	46	·	·
O=C1CCCN1CCC(=O)N1CCCC(CO)(Cc2ccccc2)C1 (stereo unspecified)	–	–	74	55	?	–
COc1ccc(Nc2c3c(nc4ccc(NC(=O)c5cc(Cl)ccc5OC)cc24)CCCC3)cc1OC	·	31.6µM	·	·	?	?
CSc1ccc(NC(=O)Nc2cccn(Cc3ccccc3)c2=O)cc1	3.5µM	?	64	29	?	?
CC(C)(C)Nc1oc(-c2ccccc2)nc1-c1ccccc1	·	·	·	·	–	·
C/C(=N\Nc1ccc(Cl)c(C(=O)O)c1)c1ccc(N2CCOCC2)cc1	–	–	156	118	–	–
Cn1cncc1C#Cc1c(C=O)n(C)c2ccccc12	?	–	·	·	·	·
COc1ccc(-n2c(SCC(=O)Nc3cc(C)on3)nc3c([nH]c4ccccc43)c2=O)cc1	–	–	–	–	–	·
CC(C)C[C@@]12C(=O)N(c3cccc(Br)c3)C(=O)N1[C@H](c1ccc(F)cc1)[C@@H]1C(=O)N(C3CCCCC3)C(=O)[C@@H]12	–	–	·	·	·	·
Cc1ccc2[nH]c3c(=O)n(CCN4CCOCC4)cnc3c2c1	–	–	61	39	–	–
COC(=O)c1cccc(NC(=O)NC(=O)c2ccccc2Cl)c1	–	–	–	–	?	?
SMILES	HCV inh	FMDV inh	Shiga toxin inh	CHX counter	MARV entry inh	Lassa entry inh
CCC(CC)C(=O)NCc1ccc2c(c1)cc(C)n2C	–	–	–	–	–	–
CCN(CC)C1CCN(Cc2cn[nH]c2-c2ccc(OC)c(F)c2)C1 (stereo unspecified)	–	–	–	–	–	–
O=C(NCCc1ccccc1)c1ccc2nccnc2c1	–	–	–	–	1.3µM	2.8µM
Cc1cc(-n2ccc(=O)[nH]c2=O)nc(-c2ccccc2)n1	–	–	–	–	–	–
COc1cccc(Nc2nccc(-c3cnn4ncccc34)n2)c1	·	·	·	·	·	0.56µM
COc1cccc(OCCCOc2ccc([N+](=O)[O-])cc2Cl)c1	–	–	–	–	–	–
COc1ccc2cc(C(=O)c3ccccc3)c(=O)oc2c1	–	·	94	45	?	?
Cc1cc(C)cc(NC2=C(N)C(=O)c3ccccc3C2=O)c1	–	–	122	43	·	·
COc1cccc(/C=C/c2ccccn2)c1O	–	–	110	50	·	·
COC(=O)c1ccc(C(=O)Nc2ccc(-c3nc4cc(NC(=O)c5ccc(C(=O)OC)cc5)ccc4o3)cc2)cc1	·	–	·	·	·	?
COc1cc(OC)c(OC)cc1CN1CCN(C(=O)COc2ccc3ccccc3c2)CC1	?	?	–	–	?	–
O=[N+]([O-])c1c(NCCCO)cc(Sc2ccc(Cl)cc2)c2nonc12	?	25µM	–	–	11µM	?
Cc1cc(C)c(NC(=O)c2ccc3nccnc3c2)c(C)c1	–	–	·	·	–	–
Cc1ccc2[nH]c3c(c2c1)CCc1cn[nH]c1-3	14.1µM	–	27.9	25.2	–	?
CCCCOc1c(Cl)cc(C(=O)N2CCN(CC(=O)N3CCCC3)CC2)cc1OCC	10µM	–	·	·	–	–
CN(CC(=O)Nc1cccc(S(=O)(=O)NC2=NCCCCC2)c1)Cc1ccc(C(C)(C)C)cc1	?	–	–	–	?	?
COc1cccc(CN2CC(C(=O)NCCn3ccc(C)n3)CCC2=O)c1 (stereo unspecified)	–	–	–	–	·	·
CC(C)Oc1ccc(S(=O)(=O)N(C(C)C)C(C)C)cn1	–	–	–	–	?	–
COc1cc(CN2CCCC(C(=O)c3sccc3C)C2)cc(OC)c1O (stereo unspecified)	–	–	–	–	·	·
CN(c1ccc(F)cc1)S(=O)(=O)c1ccc(Cl)c(C(=O)Nc2ccc3c(c2)CCC3)c1	?	–	–	–	–	?
COc1ccc(N(C)S(=O)(=O)c2cccc(C(=O)Nc3ccc4c(c3)OCCO4)c2)cc1	10µM	–	–	–	10µM	?
O=C(OCC(=O)N1CCOCC1)c1ccc(F)cc1Cl	–	–	51	35	?	–
COc1ccc(NC(=O)CN(C)C(=O)c2ccc(S(=O)(=O)N3CCOCC3)cc2)cc1	·	–	·	·	·	·
O=S1(=O)CCOC[C@H](CC2CCCCC2)N1Cc1ccccc1F	?	–	–	–	·	·
Cc1cccn2c(=O)c3cc(C(=O)NC(C)c4ccccc4)c(=N)n(CCOCCO)c3nc12 (stereo unspecified)	·	–	·	·	?	–
SMILES	HCV inh	FMDV inh	Shiga toxin inh	CHX counter	MARV entry inh	Lassa entry inh
CC/C(Cc1ccccc1)=N/NC(=O)c1cccc(Br)c1	–	–	46.5	–	–	–
COc1cc(-c2c(-c3ccsc3)sc3ccccc23)cc(OC)c1OC	–	–	·	·	·	·
Cc1cc(NC(=O)CSc2nc3c(c(=O)n2Cc2ccccc2)SC(C)C3)no1 (stereo unspecified)	–	–	–	–	·	·
Cc1cc(Cl)c2oc(C(=O)NCCC3CCCCO3)c(C)c2c1 (stereo unspecified)	25.1µM	–	86.8	–	?	?
O=C(Nc1cc(-c2ccccc2)[nH]n1)c1ccccc1	–	–	79	34	?	?
CC1CCCCN1CCCNC(=O)C1CCN(c2nc3ccccc3o2)CC1 (stereo unspecified)	?	–	–	–	·	·
Cn1c(N)c(C(=O)COC(=O)CSc2ccccc2)c(=O)n(C)c1=O	–	–	–	16	–	?
Cc1ccc(NCCC(=O)c2cccs2)cc1Cl	–	–	53	29	?	–
COc1ccc2[nH]c3nc(SCC(=O)NNC(=O)c4ccc(OC)c(OC)c4)nnc3c2c1	–	7.1µM	–	–	–	–
Cc1ccc(S(=O)(=O)c2nnn3c2nc(N2CCOCC2)c2ccccc23)cc1	11µM	–	–	–	·	·
Cn1c(SCC(=O)NC2CC2)nnc1-c1ccc(Cl)cc1	–	–	·	·	·	·

Screens from PubChem BioAssay.
